Here are results for 33 molecules from PubChem BioAssay (EPA / NIEHS).

The AC50 is the concentration at which the activity in the assay is half-maximal.

Read-out in assay [1]: ABC Transporter (ABCB1), ABCB1 (gene 5243)
In words: CLD_ABCB1_24hr: CellzDirect (CLD) Gene Expression Assay for ABC Transporter (ABCB1) at 24 hours (AID 2283684). In short, it runs like this: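 Primary human hepatocytes, two donor preparations, dosed daily with fresh solutions; vehicle 0.2% DMSO; harvested at 24 h. ABCB1 mRNA measured by quantitative nuclease protection assay (chemiluminescence); morphology-based cytotoxicity annotated.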

Read-out in assay [2]: Cytochrome P450 3A4 (Homo sapiens) (UniProt P08684)
In words: CLD_CYP3A4_24hr: CellzDirect (CLD) Gene Expression Assay for xenobiotic metabolism (CYP3A4) at 24 hours (AID 2283689). A digest of the protocol:
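Primary human hepatocytes from two donors dosed daily with fresh compound for two days, 0.2% DMSO vehicle. CYP3A4 mRNA at 24 hr by qNPA chemiluminescence; gain-of-signal fit versus DMSO, cytotoxicity flagged by morphology.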

Read-out in assay [3]: Cytochrome P450 2B6 (Homo sapiens) (UniProt P20813)
In words: CLD_CYP2B6_24hr: CellzDirect (CLD) Gene Expression Assay for xenobiotic metabolism (CYP2B6) at 24 hours (AID 2283686). In short, it runs like this:
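Primary human hepatocytes dosed daily for two days with fresh solutions, harvested at 24 hours; mRNA induction quantified by qNPA chemiluminescence, gain of signal vs 0.2% DMSO vehicle. Cytotoxicity annotated from phase-contrast morphology.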

Read-out in assay [4]: Cytochrome P450 2C9 (Homo sapiens) (UniProt P11712)
Briefly: CLD_CYP2C9_24hr: CellzDirect (CLD) Gene Expression Assay for xenobiotic metabolism (CYP2C9) at 24 hours (AID 2283688).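 As to AC50: potency for induction meaning a rise in CYP2C9 mRNA over DMSO vehicle.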 A digest of the protocol: (§1)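 Primary human hepatocytes from two donor preparations, dosed daily for two days at multiple concentrations; vehicle 0.2% DMSO. CYP2C9 mRNA induction at 24 h measured by qNPA chemiluminescence relative to DMSO; cytotoxicity annotated from morphology.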

Read-out in assay [5]: Cytochrome P450 2C19 (Homo sapiens) (UniProt P33261)
In words: CLD_CYP2C19_24hr: CellzDirect (CLD) Gene Expression Assay for xenobiotic metabolism (CYP2C19) at 24 hours (AID 2283687).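 Also: activity means mRNA induction above DMSO vehicle baseline.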 In short, it runs like this: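 Primary human hepatocytes (two donor preparations) dosed daily with fresh test chemical in 0.2% DMSO vehicle; CYP2C19 mRNA induction measured at 24 h by quantitative nuclease protection assay with chemiluminescence, fitted for gain of signal versus DMSO.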

Read-out in assay [6]: xenobiotic metabolism (CYP2C9), CYP2C9 (gene 1559)
In words: CLD_CYP2C9_24hr: CellzDirect (CLD) Gene Expression Assay for xenobiotic metabolism (CYP1A2) at 24 hours (AID 2283688).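 As to AC50: potency for induction meaning a rise in CYP2C9 mRNA over DMSO vehicle.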 A digest of the protocol: as §1

Read-out in assay [7]: Glyceraldehyde-3-phosphate dehydrogenase (Homo sapiens) (UniProt P04406)
Briefly: CLD_GAPDH_24hr: CellzDirect (CLD) Gene Expression Assay for Baseline Control (Glyceraldehyde 3-phosphate dehydrogenase) at 24 hours (AID 2283692). A digest of the protocol: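 Primary human hepatocytes (two donor preparations) dosed daily for two days, 0.2% DMSO vehicle; GAPDH mRNA measured at 24 h by qNPA chemiluminescence as a background control, gain-of-signal fitted against DMSO.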

Each structure is given as a SMILES string. Inconclusive results are not listed. The source made the active and inactive calls. The calls were made as follows: active = hit-call score of the fitted dose curve at least 0.9, where 1 is the maximum; inconclusive = response in the unintended direction; inactive = score below 0.9.

Cytochrome P450 2C19 (Homo sapiens), sequence (P33261 whole entry, looked up): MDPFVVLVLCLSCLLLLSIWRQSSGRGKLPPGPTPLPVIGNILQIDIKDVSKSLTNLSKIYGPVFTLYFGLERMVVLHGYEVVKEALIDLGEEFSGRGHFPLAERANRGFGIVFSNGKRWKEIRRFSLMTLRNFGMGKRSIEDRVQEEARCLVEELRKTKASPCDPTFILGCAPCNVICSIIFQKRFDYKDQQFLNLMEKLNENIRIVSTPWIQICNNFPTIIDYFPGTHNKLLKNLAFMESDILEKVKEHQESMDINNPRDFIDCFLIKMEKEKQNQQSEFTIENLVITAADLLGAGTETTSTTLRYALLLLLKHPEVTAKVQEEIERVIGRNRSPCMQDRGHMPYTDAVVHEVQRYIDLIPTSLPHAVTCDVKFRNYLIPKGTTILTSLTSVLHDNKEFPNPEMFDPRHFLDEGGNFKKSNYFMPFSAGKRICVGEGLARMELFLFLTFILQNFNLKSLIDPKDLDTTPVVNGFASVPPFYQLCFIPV
Glyceraldehyde-3-phosphate dehydrogenase (Homo sapiens), sequence (P04406 whole entry, looked up): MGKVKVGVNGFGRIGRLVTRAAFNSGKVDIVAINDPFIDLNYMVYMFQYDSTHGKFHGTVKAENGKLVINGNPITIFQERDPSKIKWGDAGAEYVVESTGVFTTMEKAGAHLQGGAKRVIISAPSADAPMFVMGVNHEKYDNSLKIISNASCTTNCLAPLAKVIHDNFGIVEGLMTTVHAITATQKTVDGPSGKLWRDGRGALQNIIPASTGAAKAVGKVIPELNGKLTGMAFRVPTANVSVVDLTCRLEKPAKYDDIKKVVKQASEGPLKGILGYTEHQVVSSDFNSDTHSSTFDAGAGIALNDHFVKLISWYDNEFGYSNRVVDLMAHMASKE
Cytochrome P450 3A4 (Homo sapiens), sequence (P08684 whole entry, looked up): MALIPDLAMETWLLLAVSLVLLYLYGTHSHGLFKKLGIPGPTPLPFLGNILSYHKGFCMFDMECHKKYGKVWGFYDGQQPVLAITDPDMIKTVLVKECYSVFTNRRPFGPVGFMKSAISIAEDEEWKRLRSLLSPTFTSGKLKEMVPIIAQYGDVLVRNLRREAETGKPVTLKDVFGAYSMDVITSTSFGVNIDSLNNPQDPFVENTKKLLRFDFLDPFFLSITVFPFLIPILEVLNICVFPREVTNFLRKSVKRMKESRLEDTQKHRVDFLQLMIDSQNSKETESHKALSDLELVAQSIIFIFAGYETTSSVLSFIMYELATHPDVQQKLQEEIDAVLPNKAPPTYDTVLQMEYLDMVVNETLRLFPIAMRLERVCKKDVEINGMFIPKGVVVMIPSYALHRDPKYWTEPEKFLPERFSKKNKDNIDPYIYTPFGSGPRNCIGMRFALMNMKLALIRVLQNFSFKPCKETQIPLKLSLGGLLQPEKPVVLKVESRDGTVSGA

For `COC(=O)N(C(=O)N1CO[C@@]2(C(=O)OC)Cc3cc(Cl)ccc3C2=N1)c1ccc(OC(F)(F)F)cc1`, the result in assay [1] was inactive. Besides, the AC50 in assay [2] is 6.53 µM (active).

As to `COC(=O)NC(=S)Nc1ccccc1NC(=S)NC(=O)OC`, the AC50 in assay [3] was 7.45 µM (active). For the same molecule, the outcome in assay [4] was inactive.

Take `Cc1cc(C)nc(Nc2ccccc2)n1`: the AC50 in assay [3] was 1.9 µM (active).

For `CNC(=O)N(C)c1nnc(C(C)(C)C)s1`, the outcome in assay [5] was inactive.

Consider `CC(C)Oc1cccc(NC(=O)c2ccccc2C(F)(F)F)c1`, for which the call in assay [1], in assay [5] and in assay [4] was inactive.

For the molecule `COCc1cnc(C2=NC(C)(C(C)C)C(=O)N2)c(C(=O)O)c1` (stereo unspecified), the outcome in assay [4] and in assay [2] was inactive.

On to `Cc1nc(N(C)C)nc(OC(=O)N(C)C)c1C`, for which the AC50 in assay [3] is 4.29 µM (active). The molecule was called inactive in assay [5] and in assay [4].

Take `CS(=O)(=O)c1ccc(C(=O)C2C(=O)CCCC2=O)c([N+](=O)[O-])c1`: the molecule was called inactive in assay [1], in assay [5] and in assay [7]. In assay [6], the concentration at half-maximal activity (AC50) was 0.000305 µM (active).

Regarding `COCC(=O)N(c1c(C)cccc1C)C(C)C(=O)OC` (stereo unspecified), the molecule was called inactive in assay [1], in assay [5], in assay [4] and in assay [7].

For the molecule `COP(=S)(OC)Oc1ccc([N+](=O)[O-])c(C)c1`, the molecule was called inactive in assay [1] and in assay [7]. For the same molecule, in assay [2], the AC50 is 16.6 µM (active).

Turning to `CC1(C)C(C=C(Cl)Cl)C1C(=O)OC(C#N)c1cccc(Oc2ccccc2)c1` (stereo unspecified), the molecule was called inactive in assay [1], in assay [5] and in assay [4].

As for `CC(C)=CC1C(C(=O)OCc2coc(Cc3ccccc3)c2)C1(C)C` (stereo unspecified), the result in assay [5], in assay [4] and in assay [7] was inactive.

Take `COCC(C)N(C(=O)CCl)c1c(C)csc1C` (stereo unspecified): the call in assay [1] and in assay [4] was inactive.

`CCCN(CC)CC1COC2(CCC(C(C)(C)C)CC2)O1` (stereo unspecified): the molecule was called inactive in assay [1], in assay [5] and in assay [7]. In addition, the AC50 in assay [2] was 4.82 µM (active).

On to `COc1cc(Cl)c(OC)cc1Cl`, for which the result in assay [1], in assay [5], in assay [4] and in assay [2] was inactive.

As to `COc1cc(OC)nc(NC(=O)NS(=O)(=O)c2ncccc2OCC(F)(F)F)n1`, the call in assay [1], in assay [5] and in assay [4] was inactive.

For the molecule `CCNP(=S)(OC)O/C(C)=C/C(=O)OC(C)C` (stereo unspecified), the outcome in assay [1] and in assay [4] was inactive. Moreover, the AC50 in assay [3] is 0.981 µM (active).

With `CCOP(=O)(OCC)Oc1nc(Cl)c(Cl)cc1Cl`, the molecule was called inactive in assay [4] and in assay [7].

Take `CS(=O)(=O)c1cc(C(F)(F)F)ccc1C(=O)c1cnoc1C1CC1`: the call in assay [1], in assay [5] and in assay [7] was inactive. For the same molecule, the concentration at half-maximal activity (AC50) in assay [2] is 9.79 µM (active).

As to `CNC(=O)Oc1cccc2ccccc12`, the molecule was called inactive in assay [1] and in assay [7].

Regarding `CC(C)N1C(=O)c2ccccc2NS1(=O)=O`, the molecule was classed as inactive in assay [1], in assay [3], in assay [5], in assay [2] and in assay [7].

As for `Nc1c(Cl)c(F)nc(OCC(=O)O)c1Cl`, the result in assay [5], in assay [4] and in assay [7] was inactive.

Turning to `CCCC(=NOCC)C1=C(O)CC(CC(C)SCC)CC1=O` (stereo unspecified), the molecule was classed as inactive in assay [1], in assay [5], in assay [4] and in assay [7]. For the same molecule, the concentration at half-maximal activity (AC50) in assay [3] is 28.9 µM (active).

Regarding `CCC(C)n1c(=O)[nH]c(C)c(Br)c1=O` (stereo unspecified), the call in assay [2] was inactive.

Turning to `Clc1nc(Cl)nc(Nc2ccccc2Cl)n1`, the molecule was classed as inactive in assay [1] and in assay [7].

Turning to `C=C(C)CN(CC)c1c([N+](=O)[O-])cc(C(F)(F)F)cc1[N+](=O)[O-]`, the outcome in assay [1], in assay [5], in assay [4] and in assay [7] was inactive.

`CCN(CC)C(=O)C(C)Oc1cccc2ccccc12` (stereo unspecified): the molecule was classed as inactive in assay [5] and in assay [4].

Consider `CC1(C)CON(Cc2ccccc2Cl)C1=O`, for which the result in assay [1], in assay [5] and in assay [7] was inactive. For the same molecule, in assay [2], the AC50 was 20 µM (active).

On to `CCOc1cc(C(C)(C)C)ccc1C1COC(c2c(F)cccc2F)=N1` (stereo unspecified), for which the molecule was called inactive in assay [1] and in assay [4].

Regarding `O=C1C2CC=CCC2C(=O)N1SC(Cl)(Cl)Cl` (stereo unspecified), the outcome in assay [1], in assay [5], in assay [4] and in assay [7] was inactive.

In the case of `CCOc1nc(C(Cl)(Cl)Cl)ns1`, the result in assay [1], in assay [4] and in assay [7] was inactive.

Take `CCNC(=O)NC(=O)C(C#N)=NOC`: the call in assay [1], in assay [5], in assay [4] and in assay [7] was inactive.

On to `CC(C)N1C(=O)N(c2ccccc2)CSC1=NC(C)(C)C`, for which the outcome in assay [1] and in assay [4] was inactive.
